From PubChem BioAssay AID2205 (University of Pittsburgh Molecular Library Screening Center, 2009) come the findings set out here.

Hit rate of the full screen: of about 200,000 compounds, about 1,600 (0.8%) were called active.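 Rule for the calls: active = plate Z-score above 3 for both tubulin-high and condensed-nucleus cell shares, with cell loss under 80%, at 10 µM; inactive = the rest, inconclusive results apart.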 Shown is part of a subset that was picked to be rich in actives.

A short description of this test: microtubule stabilizers in HeLa cells, primary screen, imaging, high-content imaging (AID 2205).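 For % tubulin-high responders: anti alpha tubulin signal scored within the nucleus-defined area of each cell.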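 For toxicity: 0% = mean cell density of plate MIN control wells and 100% = no cells.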 The settings on record: HeLa tubulin immunostaining HCS, 24 h, at 10 µM; % Hoechst-high responders: measured here: nuclear condensation Hoechst responders, stronger effect = higher value, share of cells brighter than vehicle mean+2SD; % tubulin-high responders: stronger effect = higher value, share of cells brighter than vehicle mean+2SD; toxicity: measured here: cytotoxicity by cell density.
On to `Cc1ccsc1C(=O)N/N=C/c1ccc([N+](=O)[O-])cc1`, for which the % Hoechst-high responders amounted to 2.36%, the % tubulin-high responders was 3.58% (inactive) and the toxicity was 0.132%.
For `O=c1cc(-c2ccccc2)[nH]c2cc(F)ccc12` the same measures were 48.5%, 14.7% (inactive) and 37.5%.
As to `CCc1ccc(NC(=O)CC2C(=O)NCCN2C(=S)Nc2ccccc2)cc1` (stereo not drawn), the % Hoechst-high responders stood at 3%, the % tubulin-high responders was 3.9% (inactive) and the toxicity was 11.2%.
The matching figures for `O=C(NNC(=S)NCc1ccco1)C(c1ccccc1)c1ccccc1`: 2.12%, 1.06% (inactive) and 3.3%.
As for `Cc1onc(C(=O)NCc2ccc(F)cc2)c1[N+](=O)[O-]`, the % Hoechst-high responders was 1.75%, the % tubulin-high responders is 2.95% (inactive) and the toxicity stood at 6.2%.
Take `O=C(c1cn(-c2ccccc2)nc1-c1cc2ccccc2oc1=O)N1CCOCC1`: the % Hoechst-high responders worked out at 1.17%, the % tubulin-high responders was 1.1% (inactive) and the toxicity worked out at 0.611%.
On to `Cc1cccc(OCCCC(=O)Nc2ccc(S(=O)(=O)N3CCCC3)cc2)c1`, for which the % Hoechst-high responders came out at 2.42%, the % tubulin-high responders is 3.34% (inactive) and the toxicity is 1.31%.
Turning to `O=C(CN1CCC(O)(c2ccccc2)CC1)Nc1ccc2c(c1)OCCO2`, the % Hoechst-high responders came to 1.61%, the % tubulin-high responders was 5.34% (inactive) and the toxicity turned out to be 10.9%.
With `COc1cc2c(cc1O)[C@H](Cc1ccc(Oc3cc(C[C@@H]4NCCc5cc(OC)c(O)cc54)ccc3O)cc1)NCC2`, the % Hoechst-high responders came to 2.73%, the % tubulin-high responders was 2.04% (inactive) and the toxicity was 13.6%.
For `Cc1ccc(S(=O)(=O)N(C)C)cc1NC(=O)c1ccccc1Br` the same measures were 2.26%, 1.77% (inactive) and 6.59%.
For `O=C(/C=C/c1cccs1)NCc1cccnc1` the same measures were 2.05%, 2.55% (inactive) and 5.06%.
The matching figures for `COc1ccc(CN(C)C(C)C(=O)NC2CCCc3ccccc32)cc1` (stereo not drawn): 4.92%, 11.4% (active) and 14%.
In the case of `OCC1(CCOc2ccccc2)CCN(Cc2cn[nH]c2-c2ccccc2)CC1`, the % Hoechst-high responders was determined as 2.29%, the % tubulin-high responders was 2.29% (inactive) and the toxicity was determined as 7.78%.
The matching figures for `CC(=O)Nc1ccc(Nc2c3ccccc3nc3ccccc23)cc1`: 8.03%, 12.5% (inactive) and 40.3%.
The matching figures for `COc1ccc(C2NC(=S)NC3=C2CCc2ccccc23)cc1OC` (stereo not drawn): 3.43%, 3.22% (inactive) and 5.09%.
The matching figures for `O=C(c1snnc1-c1ccccc1)N1CCOCC1`: 2.21%, 5.38% (inactive) and 8.24%.
As for `COc1ccccc1-c1nc(C#N)c(N2CCC(C(N)=O)CC2)o1`, the % Hoechst-high responders is 1.21%, the % tubulin-high responders is 0.805% (inactive) and the toxicity was 3.26%.
The matching figures for `O=[N+]([O-])c1ccc(Sc2n[nH]c(-c3ccco3)n2)nc1`: 1.75%, 2.25% (inactive) and 7.26%.
For `CC(=O)Nc1ccc(S(=O)(=O)NC2(C(F)(F)F)C(=O)NC(C)=C2C#N)cc1` (stereo not drawn) the same measures were 0.651%, 0.947% (inactive) and 1.71%.
The matching figures for `Cc1nn(CC2CC2)c(=O)n1N(C)c1ncc(C(F)(F)F)cc1Cl`: 3.3%, 5.71% (inactive) and 3.78%.
On to `O=c1ccc2cc(S(=O)(=O)N3CCN(c4ccccc4)CC3)ccc2o1`, for which the % Hoechst-high responders was 1.39%, the % tubulin-high responders was 0.945% (inactive) and the toxicity amounted to 5.98%.
In the case of `Cc1cccc(NC(=O)c2sc(-c3ccccc3)nc2-c2ccc([N+](=O)[O-])cc2)c1`, the % Hoechst-high responders came to 5.34%, the % tubulin-high responders was 2.13% (inactive) and the toxicity was 9.44%.
The matching figures for `CNC(=S)N/N=C/c1cn(Cc2ccc(C)cc2)c2ccccc12`: 11.2%, 25.5% (active) and 51.6%.
For `C=CCn1c(CC(=O)Nc2cccc(OC)c2)nnc1SCC(=O)NC1CCCCC1` the same measures were 1.48%, 3.27% (inactive) and 1.42%.
With `COc1ccccc1C(c1nnnn1CC1CCCO1)N1CCN(c2ccccc2)CC1` (stereo not drawn), the % Hoechst-high responders worked out at 1.03%, the % tubulin-high responders is 3.39% (inactive) and the toxicity came out at 0.528%.
The matching figures for `CCc1ccccc1NC(=O)Cc1cn(C)c2ccccc12`: 1.88%, 2.42% (inactive) and 1.32%.
The matching figures for `O=c1oc2ccccc2cc1-c1cn(-c2ccccc2)c(=S)[nH]1`: 36.5%, 12.5% (active) and 39.3%.
The matching figures for `CCOC(=O)c1sc2nc(CSCC(=O)OCc3ccc(C(=O)OC)o3)[nH]c(=O)c2c1C`: 1.26%, 1.86% (inactive) and 6.86%.
As for `Cc1ccccc1-c1nc(C#N)c(NCc2ccco2)o1`, the % Hoechst-high responders came out at 2.06%, the % tubulin-high responders was 1.4% (inactive) and the toxicity was 7.65%.
For `CC(C)CNC(=O)CC(NCC(C)C)C(=O)O` (stereo not drawn) the same measures were 2.02%, 2.59% (inactive) and 6.47%.
The matching figures for `COc1ccccc1Nc1nc(N)nc(CN(C)C2CCCCC2)n1`: 1.52%, 3.4% (inactive) and 5.42%.
For `CCOC(=O)/C(=C\c1ccc([N+](=O)[O-])cc1)C(=O)c1cc(C(C)=O)c(Nc2ccccc2)s1` the same measures were 6.43%, 24.7% (active) and 66.1%.
With `Cc1ccc(CNC(=O)CCNS(=O)(=O)c2ccc(Br)s2)cc1`, the % Hoechst-high responders was 2.82%, the % tubulin-high responders was 2.88% (inactive) and the toxicity is 3.85%.
Take `COC(=O)C1=C(Nc2ccc(C)cc2)C=C(C)C(C(=O)OC)C1c1ccc(F)cc1` (stereo not drawn): the % Hoechst-high responders was found to be 21.1%, the % tubulin-high responders was 34.1% (active) and the toxicity was found to be 39.5%.
For `O=C(c1cc(=O)c2ccccc2o1)N1CCN(c2ccccc2)CC1` the same measures were 2.26%, 4.68% (inactive) and 10.7%.
For `CC(C)C(=O)Nc1cccc(NC(=S)NC(=O)C(c2ccccc2)c2ccccc2)c1` the same measures were 44%, 30.3% (active) and 36.2%.
The matching figures for `Cc1ccc(-c2cc(=O)c3ccc(Cl)cc3[nH]2)cc1`: 1.34%, 2.15% (inactive) and 1.49%.
As for `O=C(/C(=C/c1cccc(Cl)c1)c1nc2ccccc2[nH]1)c1ccccc1`, the % Hoechst-high responders came to 42.6%, the % tubulin-high responders was 47.1% (active) and the toxicity is 68.7%.
Turning to `CCOc1cc(NS(=O)(=O)c2ccc(OC)cc2)c(OCC)cc1NC(C)=O`, the % Hoechst-high responders amounted to 0.933%, the % tubulin-high responders is 2.92% (inactive) and the toxicity stood at 3.17%.
The matching figures for `Cc1ccccc1NCC(=O)N/N=C\c1ccc([N+](=O)[O-])s1`: 2.71%, 2.44% (inactive) and 1.44%.
For `CN(NC(=O)c1ccccc1F)c1nc(C(F)(F)F)nc2ccccc12` the same measures were 59.1%, 12.1% (active) and 32.2%.
